The record followed here is PubChem BioAssay (NCATS).

For assay [1], the target named is Lysosomal acid glucosylceramidase (Homo sapiens) (UniProt P04062). The assay can be described thus: Glucocerebrosidase-p2 (AID 348; in the data active = potency below about 10 µM; also: potency is read from the fitted curve at half-maximal effect). As to conditions: purified GBA, blue fluorogenic substrate, 40 min. In short, it runs like this:
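Compounds titrated from 0.6 nM upwards against 0.2 nM enzyme in pH 5.9 citric acid/KH2PO4, taurocholate, tween-20; blue fluorogenic substrate 80 uM, 40 min room temperature, stopped and read Ex 365/Em 440 for AC50.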

Assay [2] can be described thus: AP1 Signaling Pathway (AID 357). Also: % is scaled to controls: 0 for no effect and ±100 for the full control effect. Summed up: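 AP-1-bla ME-180 cells with beta-lactamase reporter under AP-1 response element, stimulated with EC50 EGF; compounds titrated, 5 hours at 37 degrees Celsius. CCF4 read at 460/530 nm ratio; positive and negative modulators judged by AC50.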
Assay [3] can be described thus: NFAT Signaling Pathway (AID 444).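 Also: carbachol stimulus at about its EC50 of 1 µM final; % is scaled to controls: 0 for no effect and ±100 for the full control effect.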 As to conditions: Jurkat NFAT-bla M1, carbachol, beta-lactamase ratio, 5 h; at 17.2 µM (top of the series) unless noted. In short, it runs like this: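 Jurkat cells with NFAT-driven β-lactamase reporter and co-expressed M1 receptor, stimulated with carbachol (final 1 uM, ~EC50), compound titration, 5 h at 37 °C. CCF4 loaded 1 h at RT; 460/530 nm ratio gave %activity and AC50.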

Assay [4] in a line: Stat Signaling Pathway (AID 446).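 Also: ME-180 cervical cancer cells given 40 pM IL-6 alongside compound; SIE-controlled beta-lactamase reporter measured as 460/530 nm FRET emission ratio; % is scaled to controls: 0 for no effect and ±100 for the full control effect.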 In short, it runs like this: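 IL-6/STAT signaling read in ME-180 cells via an SIE beta-lactamase reporter. Stimulus was 40 pM IL-6 (its AC50) for 5 hrs, so both activation and inhibition register.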
Assay [5] addresses Mitogen-activated protein kinase 10 (Mus musculus) (UniProt Q61831). Kind of assay: JNK3 AlphaScreen Assay (AID 530).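 Also: kinase came from lysate of stimulated human HepG2 cells; signal reports phosphorylation of biotinylated GST-cJun 1-79 at Ser73 with 10 µM ATP; % is scaled to controls: 0 for no effect and ±100 for the full control effect.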 Summed up:
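qHTS format: compounds tested as titrations against IL-1beta/TNF-alpha-activated HepG2 lysate JNK3 with biotin-GST-cJun substrate and 10 uM ATP at room temperature. Loss of anti-phospho-cJun AlphaScreen signal indicates inhibition.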

For assay [6], the target named is Cytochrome P450 1A2 (Homo sapiens) (UniProt P05177). The assay can be described thus: p450-cyp1a2 (AID 410; calls by dose curve; also: potency is read from the fitted curve at half-maximal effect;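 as to activity change, negative = inhibition: -100% = full effect of reference inhibitor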). Summed up: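 Inhibition was calculated relative to 57 uM furafylline (full inhibition). The reaction used human CYP1A2 at 20nM with Luciferin-ME at its Km, 100uM, driven by an NADPH-regenerating system for 60 min at room temperature.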
Cytochrome P450 1A2 (Homo sapiens), sequence (P05177 whole entry, looked up): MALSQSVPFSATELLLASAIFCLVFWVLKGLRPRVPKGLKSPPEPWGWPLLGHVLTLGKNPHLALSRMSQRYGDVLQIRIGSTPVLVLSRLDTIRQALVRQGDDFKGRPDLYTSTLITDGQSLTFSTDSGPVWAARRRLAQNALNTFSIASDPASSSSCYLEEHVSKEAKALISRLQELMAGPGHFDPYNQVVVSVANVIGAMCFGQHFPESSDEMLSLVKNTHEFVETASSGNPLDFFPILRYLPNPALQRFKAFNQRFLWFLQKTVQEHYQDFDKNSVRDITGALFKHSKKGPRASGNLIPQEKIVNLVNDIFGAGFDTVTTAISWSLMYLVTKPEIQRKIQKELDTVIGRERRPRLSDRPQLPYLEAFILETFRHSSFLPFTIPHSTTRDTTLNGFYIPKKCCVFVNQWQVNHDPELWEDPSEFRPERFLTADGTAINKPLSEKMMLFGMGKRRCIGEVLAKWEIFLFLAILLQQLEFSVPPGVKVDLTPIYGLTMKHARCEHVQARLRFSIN
Assay [7] in a line: Cell Viability - BJ (AID 421; calls by dose curve;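 also: potency is read from the fitted curve at half-maximal effect; cells exposed to compound for 40 hours at 37 °C before readout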). As to conditions: BJ fibroblast viability, qHTS. Summed up: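 Quantitative HTS: ATP depletion in BJ cells after 40 hr compound exposure in complete culture medium, detected with CellTiter-Glo; AC50 from standard Hill fits.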
A short description of assay [8]: Cell Viability - Jurkat (AID 426;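 active = dose-dependent loss of cell ATP signal giving a full or clear fitted curve, ranked by lower potency value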; also: potency is read from the fitted curve at half-maximal effect). As to conditions: qHTS. Summed up: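 Seed 5000 Jurkat E6-1 cells/well; add compound; incubate 40 hr at 37 °C; add CellTiter-Glo; wait 20 min at room temperature; read luminescence. Fit concentration-response with Hill equation for AC50.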
Assay [9] in a line: Cell Viability - Hek293 (AID 427;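 active = compounds whose dose-response curve shows a full or clear partial loss of cell viability, called from curve shape rather than a numeric limit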;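 also: potency is read from the fitted curve at half-maximal effect; cells exposed to compound for 40 hours at 37 °C before reading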). The conditions noted are these: qHTS. In short, it runs like this:
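AC50 values derive from Hill-modelled concentration-response of ATP-based luminescence, normalized between DMSO-only and 100 uM tamoxifen controls. Cells were exposed in complete culture medium for 40 hr at 37 °C before detection.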

Assay [10] is described as follows: Cell Viability - HepG2 (AID 433; calls by dose curve;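 also: potency is read from the fitted curve at half-maximal effect; potency for ATP loss meaning cytotoxicity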). As to conditions: qHTS. Summed up:
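HepG2 hepatocellular carcinoma cells (1500/well) were treated with compounds for 40 h at 37 °C in complete medium; intracellular ATP was read by CellTiter-Glo luminescence. Data were normalized to DMSO and 100 uM tamoxifen, and AC50 came from Hill fits.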

Assay [11] is described as follows: Cell Viability - MRC5 (AID 434; calls by dose curve;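 also: potency is read from the fitted curve at half-maximal effect; potency reflects cytotoxicity seen as loss of intracellular ATP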). The conditions noted are these: MRC5 lung fibroblast viability, qHTS. In short, it runs like this: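 MRC5 normal human lung fibroblasts, 1500 cells/well, exposed to compound for 40 hr at 37 C. Cellular ATP was read by CellTiter-Glo luminescence; data normalized to DMSO and 100 uM tamoxifen, with AC50 from Hill fits.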
Assay [12] is described as follows: Cell Viability - SK-N-SH (AID 435; calls by dose curve;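 also: potency is read from the fitted curve at half-maximal effect; compound exposure lasted 40 h at 37 °C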). The conditions noted are these: SK-N-SH neuroblastoma cell viability qHTS. In short, it runs like this: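 SK-N-SH human neuroblastoma cells (1500/well) were exposed to compounds in complete medium for 40 h at 37 °C, and intracellular ATP was then measured by CellTiter-Glo luminescence. AC50 was taken from Hill fits, normalized to DMSO and 100 uM tamoxifen.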

The target in assay [13] is Glucocorticoid receptor (Homo sapiens) (UniProt P04150). The assay can be described thus: GR-GFP Redistribution (AID 450;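 active = compounds whose dose series gives a full or clear partial fitted curve of increased nuclear translocation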; also: potency is read from the fitted curve at half-maximal effect). As to conditions: U2OS GR-GFP nuclear translocation, laser cytometry, 2 h.
Glucocorticoid receptor (Homo sapiens), sequence (P04150 whole entry, looked up): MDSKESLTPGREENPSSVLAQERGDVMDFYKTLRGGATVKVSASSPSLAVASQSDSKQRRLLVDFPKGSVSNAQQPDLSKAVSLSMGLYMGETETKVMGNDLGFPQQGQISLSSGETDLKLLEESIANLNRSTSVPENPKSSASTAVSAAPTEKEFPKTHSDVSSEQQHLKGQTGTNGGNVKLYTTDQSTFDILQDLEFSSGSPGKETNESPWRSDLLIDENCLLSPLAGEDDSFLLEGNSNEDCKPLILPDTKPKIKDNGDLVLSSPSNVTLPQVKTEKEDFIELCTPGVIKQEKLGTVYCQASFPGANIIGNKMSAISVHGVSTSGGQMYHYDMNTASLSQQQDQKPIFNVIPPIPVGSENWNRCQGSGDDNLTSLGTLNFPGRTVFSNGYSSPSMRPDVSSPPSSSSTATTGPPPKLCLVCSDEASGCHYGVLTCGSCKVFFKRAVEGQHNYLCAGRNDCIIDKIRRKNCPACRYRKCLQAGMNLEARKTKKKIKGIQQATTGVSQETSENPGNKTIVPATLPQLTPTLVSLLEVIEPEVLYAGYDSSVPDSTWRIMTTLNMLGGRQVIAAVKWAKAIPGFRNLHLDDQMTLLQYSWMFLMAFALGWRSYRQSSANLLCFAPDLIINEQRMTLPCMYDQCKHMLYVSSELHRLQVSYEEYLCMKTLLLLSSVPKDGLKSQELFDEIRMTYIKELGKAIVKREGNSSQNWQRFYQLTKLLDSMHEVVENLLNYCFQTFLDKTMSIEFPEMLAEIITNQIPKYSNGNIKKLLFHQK
Assay [14] has the same target. The assay can be described thus: GR-EFC Redistribution (AID 451; calls by dose curve; also: potency is read from the fitted curve at half-maximal effect). As to conditions: CHO-K1 GR-EFC translocation, beta-gal luminescence, 2 h. Summed up:
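CHO-K1 cells expressing nuclear EA and GR-ED fragments of b-gal; compounds titrated up to 46 uM final, 2 h at 37 C. GR nuclear translocation read as complemented b-gal luminescence after 1 h RT detection.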

Assay [15] can be described thus: Cell Viability - N2a (AID 540; active = well fitted curve in the direction sought with a large enough effect; an effect the other way counts as inactive or inconclusive;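 also: plate controls were DMSO alone for no effect and tamoxifen control for full effect; nearly all actives have a fitted effect of over 45% in size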). In short, it runs like this:
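First, 1500 N2a cells per well incubate 5 hr at 37 °C; next, compounds are added and incubated 40 hr at 37 °C; finally CellTiter-Glo is added and luminescence read after 20 min, with AC50 derived by Hill modeling.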

The nature of assay [16]: Cell Viability - NIH 3T3 (AID 541; active = well fitted curve in the direction sought with a large enough effect; an effect the other way counts as inactive or inconclusive;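 also: plate controls were DMSO alone for no effect and tamoxifen positive control for full effect; nearly all actives have a fitted effect of over 25% in size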). In short, it runs like this:
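AC50 values reflect concentration-dependent loss of intracellular ATP in NIH 3T3 cells after 40 hr treatment in complete culture medium, quantified by luciferase-based luminescence.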

Assay [17] can be described thus: Cell Viability - HUV-EC-C (AID 542; active = well fitted curve in the direction sought with a large enough effect; an effect the other way counts as inactive or inconclusive; also: % is scaled to controls: 0 for no effect and ±100 for the full control effect; nearly all actives have a fitted effect of over 35% in size). Summed up: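 Decrease in cellular ATP, quantified by luciferase luminescence, reflects toxicity in normal human vascular endothelial HUV-EC-C cells given compound for 40 hr in complete culture medium. Values are AC50s from concentration-response curves.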
Assay [18] can be described thus: Cell Viability - H-4-II-E (AID 543; active = well fitted curve in the direction sought with a large enough effect; an effect the other way counts as inactive or inconclusive; also: % is scaled to controls: 0 for no effect and ±100 for the full control effect; nearly all actives have a fitted effect of over 35% in size). In short, it runs like this:
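Here, cytotoxicity is measured in the rat hepatoma line H-4-II-E as loss of intracellular ATP after 40 hr compound treatment, detected by luciferase luminescence.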

Assay [19] is described as follows: Cell Viability - Renal Proximal Tubule (AID 545; active = well fitted curve in the direction sought with a large enough effect; an effect the other way counts as inactive or inconclusive;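 also: 0% = DMSO only and -100% = 100 µM tamoxifen; nearly all actives have a fitted effect of over 40% in size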). In short, it runs like this:
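Primary rat renal proximal tubule cells (1000/well) were treated with compounds for 40 hr at 37 °C in complete medium. Intracellular ATP was measured by CellTiter-Glo luminescence, and AC50 values came from Hill-equation fits of concentration-response data.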

The nature of assay [20]: Cell Viability - Mesenchymal (AID 546; active = well fitted curve in the direction sought with a large enough effect; an effect the other way counts as inactive or inconclusive;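 also: cells exposed to compound for 40 hours before reading; 0% = DMSO only and -100% = 100 µM tamoxifen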). In short, it runs like this: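 Human kidney mesenchymal cells from normal renal glomeruli, 1000 cells/well, rested 5 hr at 37 °C, then treated 40 hr at 37 °C in complete medium. Cellular ATP read by CellTiter-Glo luminescence; AC50 from Hill-equation fits.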

Where “and” joins values, the source holds several entries; their conditions need not be identical. Equal values may be shown once. Values without a mark were called inactive. Records with an inconclusive call do not appear. Calls of active or inactive are those of the source. Unless noted, calls follow the shape of the dose curve; as a rule, active = well fitted curve in either direction with a large enough effect (not every such curve was filed as active); inconclusive = small, poorly fitted or top-dose-only effect, or another doubt; inactive = flat fitted curve, though single readings scatter. A value given as a limit tells only on which side of the number the result lay.

Lysosomal acid glucosylceramidase (Homo sapiens), sequence (P04062 whole entry, looked up): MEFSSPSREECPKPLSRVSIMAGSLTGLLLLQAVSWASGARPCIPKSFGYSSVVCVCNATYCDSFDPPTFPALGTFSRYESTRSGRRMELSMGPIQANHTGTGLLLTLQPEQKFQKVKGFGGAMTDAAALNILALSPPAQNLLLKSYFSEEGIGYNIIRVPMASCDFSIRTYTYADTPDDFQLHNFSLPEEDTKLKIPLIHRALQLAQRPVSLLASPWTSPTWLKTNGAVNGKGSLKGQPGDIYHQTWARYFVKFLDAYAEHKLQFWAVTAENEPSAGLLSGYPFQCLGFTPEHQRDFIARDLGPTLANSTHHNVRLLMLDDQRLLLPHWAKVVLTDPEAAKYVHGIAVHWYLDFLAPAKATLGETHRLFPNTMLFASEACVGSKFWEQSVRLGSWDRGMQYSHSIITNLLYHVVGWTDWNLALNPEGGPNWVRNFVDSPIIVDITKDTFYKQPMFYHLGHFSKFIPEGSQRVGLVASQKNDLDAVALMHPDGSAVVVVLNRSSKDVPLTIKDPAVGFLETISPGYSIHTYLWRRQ

For `O=S1(=O)OC(c2ccc(O)cc2)(c2ccc(O)cc2)c2ccccc21`, the Potency in assay [1] was over 11.4 µM. For the same compound, the call in assay [2], in [4] and in assay [5] was inactive. In assay [3], the activity change, negative = inhibition was 14.9% [at 7.69 µM].
On to `CC(=O)NS(=O)(=O)c1ccc(N)cc1`, for which the result in assay [2], in assay [4], in assay [5], in assay [15], in assay [16] and in [17] was inactive. The result in [18], in assay [19] and in assay [20] was inactive. Besides, the Potency entry in assay [6] is “inactive”. The Potency in [7], in assay [8], in assay [9], in assay [10], in assay [11] and in assay [12] was over 92 µM each time. The Potency in assay [13] and in [14] was over 20.6 µM throughout. The activity change, negative = inhibition in assay [3] is -1.44% and -25.8%.
With `CC(C)=CCC/C(C)=C/CO`, the figures for the Potency in assay [1], in [13] and in assay [14] were over 11.4 µM, over 46 µM and over 9.22 µM, respectively. Also, the compound was classed as inactive in [2] and in assay [5]. The activity change, negative = inhibition in assay [3] was 4.14% [at 7.69 µM].
On to `CC(=O)SC[C@@H](Cc1ccccc1)C(=O)NCC(=O)OCc1ccccc1`, for which the compound was classed as inactive in assay [2], in assay [4] and in [5]. For the same compound, the Potency in assay [6] was 2.51 µM (active); in assay [13], over 20.6 µM; in assay [14], over 20.6 µM. Moreover, the activity change, negative = inhibition in assay [3] was -12%.
`O=C(O)COC(=O)Cc1ccccc1Nc1c(Cl)cccc1Cl`: the result in assay [2], in assay [4] and in [5] was inactive. In addition, in assay [6], the Potency entry is “inactive”. Moreover, the activity change, negative = inhibition in assay [3] was -7.48%.
In the case of `CC[N+](CC)(CC(=O)Nc1c(C)cccc1C)Cc1ccccc1`, the compound was classed as inactive in assay [2], in assay [4] and in [5]. For the same compound, the Potency result in assay [6] is “inactive”.
For `CCCCOC(=O)c1ccc(N)cc1`, the compound was called inactive in assay [2], in assay [4], in [5], in assay [15], in [16] and in assay [17]. In addition, the compound was classed as inactive in assay [18], in [19] and in assay [20]. Besides, the Potency in assay [7], in [8], in [9], in assay [10], in assay [11] and in [12] was over 92 µM each time. The Potency in [13] and in assay [14] was over 20.6 µM in each case. In addition, the activity change, negative = inhibition in assay [3] is -8.04%.
With `Cc1cc(NC(=O)C2=C(O)c3ccccc3S(=O)(=O)N2C)no1`, the outcome in assay [2], in assay [4] and in [5] was inactive. Besides, the Potency result in assay [6] was “inactive”. Also, in assay [3], the activity change, negative = inhibition is -5.7% and 4.09%. Also, the Potency in assay [13] and in assay [14] was over 20.6 µM in each case.
Regarding `OC(CCN1CCCC1)(c1ccccc1)C1CCCCC1` (stereo not drawn), the compound was classed as inactive in assay [2] and in [4]. The activity change, negative = inhibition in assay [3] was -89.4% (active). Besides, the Potency in assay [13] is over 20.6 µM.
Regarding `O=C(Cn1ccnc1[N+](=O)[O-])NCCO`, the outcome in assay [2], in assay [4] and in assay [5] was inactive. The Potency entry in [6] is “inactive”. Besides, in assay [3], the activity change, negative = inhibition is -5.19%.
For the compound `Cc1ncc(CO)c(CN)c1O`, the Potency in [1] is over 11.4 µM. Further, the compound was classed as inactive in [2], in [4] and in [5]. In assay [3], the activity change, negative = inhibition is -0.448% [at 7.69 µM].
Regarding `CCc1cccc(CC)c1NC(=O)CN(CC(=O)O)CC(=O)O`, the result in assay [2], in assay [4] and in assay [5] was inactive. Also, the Potency entry in assay [6] is “inactive”. Further, the activity change, negative = inhibition in assay [3] is -2.21%. In addition, the Potency in assay [13] and in assay [14] was over 20.6 µM each time.
Regarding `NCc1ccc(S(N)(=O)=O)cc1`, the compound was called inactive in assay [2], in [4] and in assay [5]. The Potency result in [6] was “inactive”. Also, in [3], the activity change, negative = inhibition was -1.12% and 9.4%.
In the case of `CC(=O)[C@@]1(O)CC[C@H]2[C@@H]3C[C@H](C)C4=CC(=O)C=C[C@]4(C)[C@@]3(F)[C@@H](O)C[C@@]21C`, the result in assay [2] and in assay [4] was inactive. The activity change, negative = inhibition in assay [3] was 9.08%. Moreover, the Potency in assay [13] is over 20.6 µM.
With `O=C(O)c1ccccc1OP(=O)(O)O`, the call in [2], in assay [4] and in assay [5] was inactive. Moreover, the Potency entry in assay [6] is “inactive”. In assay [3], the activity change, negative = inhibition is -20.2%. Moreover, the Potency in assay [13] and in assay [14] was over 20.6 µM each time.
For `CCN(CC)CCOC(=O)C(c1ccccc1)c1ccccc1`, the compound was classed as inactive in assay [2], in assay [4] and in assay [5]. The Potency in assay [6] was 5.01 µM (active); in assay [13], over 20.6 µM; in [14] it was over 20.6 µM. The activity change, negative = inhibition in assay [3] is -79.3% (active).
For the compound `Cc1c(N(C)C)c(=O)n(-c2ccccc2)n1C`, the Potency in [7], in [8], in assay [9], in assay [10], in assay [11] and in assay [12] was over 92 µM throughout. Moreover, the Potency in assay [13] and in assay [14] was over 20.6 µM throughout. For the same compound, the activity change, negative = inhibition in [3] is -3.81%. For the same compound, the outcome in assay [4], in [5], in assay [15], in [16], in [17] and in [18] was inactive. For the same compound, the call in assay [19] and in assay [20] was inactive.
Consider `NC(=O)CC[C@@H](N)C(=O)O`, for which the compound was classed as inactive in [2], in [4] and in assay [5]. Further, the activity change, negative = inhibition in assay [3] was 0.712% [at 38 µM]. Moreover, the Potency in assay [13] and in assay [14] was over 46 µM throughout.
